# Measurements published in PubChem BioAssay (EPA / NIEHS).
# Where “and” joins values, the source holds several entries; their conditions need not be identical. Equal entries are not always repeated. A structure can be active in one record and inactive in another. Calls of active or inactive are those of the source. Rule for the calls: active = hit-call score of the fitted dose curve at least 0.9, where 1 is the maximum; inactive = score below 0.9.
# Legend:
# [1] = APR_HepG2_CellLoss_72hr: Apredica 72-hour HepG2 Assay for Cell Loss (AID 2282915); conditions: high-content imaging
# Method in brief: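 HepG2 cells exposed 72 h to compound at 0.39–200 uM (10 concentrations, duplicate) in 0.5% DMSO. Fixed with 3.7% formaldehyde and Hoechst 33342-stained. Imaged at 20x; nuclear count gives cell number, fitted bidirectionally versus DMSO.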
# [2] = APR_HepG2_P-H2AX_72hr: Apredica 72-hour HepG2 Assay for H2AX Phosphorylation (AID 2282916); conditions: imaging, actives raise or lower the signal;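 note: phospho-histone H2A.x immunostain intensity per cell marking DNA damage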
# Method in brief: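 HepG2 cells treated 72 h at 0.39–200 uM, 0.5% DMSO final, duplicates. Formaldehyde-fixed, Triton-permeabilised, immunostained for phospho-H2A.x with Hoechst; fluorescence imaged at 20x, bidirectional fit versus DMSO.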
# [3] = APR_HepG2_MitoMembPot_72hr: Apredica 72-hour HepG2 Assay for Mitochondrial Membrane Potential (AID 2282917); conditions: imaging, actives raise or lower the signal
# Method in brief: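 HepG2 cells dosed 72 hr with compound at 0.39–200 uM in duplicate, 0.5% v/v DMSO final. Mitochondria stained with 250 nM MitoTracker Red CMXRos for 30 min before formaldehyde fixation, imaged by high-content fluorescence; bidirectional fit versus DMSO.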
# [4] = APR_HepG2_MitoticArrest_72hr: Apredica 72-hour HepG2 Assay for Mitotic Arrest (AID 2282918); conditions: high-content imaging, actives raise or lower the signal
# Method in brief: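 Mitotic arrest in HepG2 is scored from phospho-histone H3 staining after 72 hr dosing across 0.39–200 uM, with DMSO at 0.5% v/v. Nuclei are identified by Hoechst 33342 and fluorescence intensity is quantified per cell.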
# [5] = APR_HepG2_MicrotubuleCSK_72hr: Apredica 72-hour HepG2 Assay for Microtubule CSK Stabilty (AID 2282919); conditions: HepG2 microtubule cytoskeleton, high-content imaging, actives raise or lower the signal
# Method in brief: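 HepG2 cells were exposed 72 hr to compound at 0.39–200 uM in duplicate (0.5% DMSO final), then fixed and permeabilized. Alpha-tubulin immunofluorescence was imaged by high-content microscopy, with bidirectional fitting against DMSO and taxol as positive control.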
# [6] = APR_HepG2_P-H2AX_24hr: Apredica 24-hour HepG2 Assay for H2AX Phosphorylation (AID 2282920); conditions: high-content imaging, actives raise or lower the signal
# Method in brief: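 Signal comes from a FITC-labeled secondary detecting phospho-histone H2A.x in fixed HepG2 cells, quantified by automated imaging at 20x. Dosing ran 24 hr across 0.39–200 uM with 0.5% v/v DMSO.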
# [7] = APR_HepG2_StressKinase_72hr: Apredica 72-hour HepG2 Assay for Stress Kinase (AID 2282921); conditions: HepG2 stress kinase (phospho-c-Jun) imaging, actives raise or lower the signal
# Method in brief: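 HepG2 cells treated 72 hr with 0.39–200 uM compound, 0.5% v/v DMSO, duplicate wells. After formaldehyde fixation and Triton permeabilization, stained with anti-phospho-c-Jun (1:500) and Cy3 secondary, imaged at 20x. Fitted in both directions against DMSO.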
# [8] = APR_HepG2_StressKinase_24hr: Apredica 24-hour HepG2 Assay for Stress Kinase (AID 2282922); conditions: HepG2 stress kinase (phospho-c-Jun) imaging, actives raise or lower the signal
# Method in brief: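 HepG2 cells exposed 24 h to 0.39–200 uM compound in duplicate (0.5% v/v DMSO final). Cells fixed in 3.7% formaldehyde, permeabilized and immunostained for phospho-c-Jun; read by high-content fluorescence imaging, fitted bidirectionally against DMSO.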
# [9] = APR_HepG2_p53Act_72hr: Apredica 72-hour HepG2 Assay for p53 Activation (AID 2282923); conditions: high-content imaging, actives raise or lower the signal;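 note: average cellular p53 protein immunofluorescence intensity in HepG2 cells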
# Method in brief: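 HepG2 cells exposed 72 h to 0.39–200 uM in 0.5% DMSO, duplicates. Fixed, permeabilized cells immunostained for p53 (Cy5) with Hoechst; imaged at 20x, fluorescence analyzed bidirectionally against DMSO.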
# [10] = APR_HepG2_MitoMass_72hr: Apredica 72-hour HepG2 Assay for Mitochondrial Mass (AID 2282924); conditions: high-content imaging, actives raise or lower the signal;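 note: MitoTracker Red CMXRos stain intensity per cell imaged as mitochondrial mass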
# Method in brief: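 HepG2 cells dosed 72 hr at 0.39–200 uM (0.5% DMSO), in duplicate. MitoTracker Red CMXRos 250 nM loaded 30 min before formaldehyde fixation; high-content fluorescence imaging, bidirectional fit versus DMSO.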
# [11] = ATG_CRE_CIS: Attagene CIS-FACTORIAL HepG2 Assay for human cAMP Responsive Element (CRE) binding protein 3 (AID 2282926); conditions: HepG2 CRE cis-reporter, Attagene multiplexed mRNA; actives raise or lower the signal
# Method in brief: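 We dosed HepG2 cells bearing multiple cis-promoter reporter units for 24 h and measured reporter mRNA by RT-PCR with capillary electrophoresis detection. Bidirectional concentration-response fitting used DMSO as negative control.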
# [12] = molecular target: CCAAT/enhancer-binding protein beta (Homo sapiens) (UniProt P17676); assay: ATG_C_EBP_CIS: Attagene CIS-FACTORIAL HepG2 Assay for human CCAAT/Enhancer Binding Protein (C/EBP) beta (AID 2282927); conditions: HepG2 Attagene cis-factorial transcription factor reporter; actives raise or lower the signal
# Sequence of CCAAT/enhancer-binding protein beta (Homo sapiens) (P17676 whole entry, looked up): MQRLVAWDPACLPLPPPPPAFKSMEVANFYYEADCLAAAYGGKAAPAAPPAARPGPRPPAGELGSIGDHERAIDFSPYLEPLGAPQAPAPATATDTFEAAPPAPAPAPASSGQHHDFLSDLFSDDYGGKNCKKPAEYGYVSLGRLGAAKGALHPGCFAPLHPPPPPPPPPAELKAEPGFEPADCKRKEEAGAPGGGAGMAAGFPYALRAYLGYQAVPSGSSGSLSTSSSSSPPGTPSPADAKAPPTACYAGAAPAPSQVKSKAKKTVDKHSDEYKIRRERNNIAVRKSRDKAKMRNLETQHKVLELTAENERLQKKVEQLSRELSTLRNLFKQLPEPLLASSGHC
# Method in brief: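 HepG2 transiently transfected with multiplexed reporter units under cis-regulatory promoters reporting endogenous C/EBPb activity. After 24 h exposure, reporter mRNA assayed by RT-PCR, fluorescent labelling, HpaI digestion and capillary electrophoresis; bidirectional fitting versus DMSO.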
# [13] = ATG_DR4_LXR_CIS: Attagene CIS-FACTORIAL HepG2 Assay for human Liver X Receptor (LXR), DR4 submotif (AID 2282929); conditions: HepG2 Attagene DR4 cis-reporter, mRNA transcription; actives raise or lower the signal
# Method in brief: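 The endpoint is DR4-element-driven reporter transcripts after 24 h chemical exposure of transfected HepG2 cells. These were measured via RT-PCR and capillary electrophoresis, and gain or loss of signal was fitted relative to DMSO controls.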
# [14] = molecular target: Aryl hydrocarbon receptor (Homo sapiens) (UniProt P35869); assay: ATG_Ahr_CIS: Attagene CIS-FACTORIAL HepG2 Assay for human Aryl Hydrocarbon Receptor (Ahr) (AID 2282930); conditions: HepG2 AhR cis-factorial reporter transcription; actives raise or lower the signal
# Sequence of Aryl hydrocarbon receptor (Homo sapiens) (P35869 whole entry, looked up): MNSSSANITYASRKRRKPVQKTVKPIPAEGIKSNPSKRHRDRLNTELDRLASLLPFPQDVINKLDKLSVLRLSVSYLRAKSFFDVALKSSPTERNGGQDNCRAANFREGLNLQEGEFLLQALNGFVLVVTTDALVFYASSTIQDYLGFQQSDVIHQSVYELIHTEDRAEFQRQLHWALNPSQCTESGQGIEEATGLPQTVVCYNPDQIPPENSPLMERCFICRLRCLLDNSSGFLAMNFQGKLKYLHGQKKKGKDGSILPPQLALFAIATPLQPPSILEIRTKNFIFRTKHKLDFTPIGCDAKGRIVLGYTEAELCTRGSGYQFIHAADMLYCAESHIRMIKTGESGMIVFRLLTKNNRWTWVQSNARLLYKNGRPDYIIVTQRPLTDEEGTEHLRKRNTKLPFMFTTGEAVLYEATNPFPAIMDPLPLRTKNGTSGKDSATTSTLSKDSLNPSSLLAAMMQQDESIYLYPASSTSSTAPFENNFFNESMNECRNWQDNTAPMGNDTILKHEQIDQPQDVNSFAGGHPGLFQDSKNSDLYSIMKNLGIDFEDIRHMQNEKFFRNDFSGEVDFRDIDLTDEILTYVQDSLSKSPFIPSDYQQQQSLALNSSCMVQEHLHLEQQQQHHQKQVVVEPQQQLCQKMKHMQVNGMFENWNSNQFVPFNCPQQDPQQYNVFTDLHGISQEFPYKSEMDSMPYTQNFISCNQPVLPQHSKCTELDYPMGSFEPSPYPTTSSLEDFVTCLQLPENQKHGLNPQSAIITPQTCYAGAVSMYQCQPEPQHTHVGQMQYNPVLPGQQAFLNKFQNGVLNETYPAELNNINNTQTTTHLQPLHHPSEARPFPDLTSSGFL
# Method in brief: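 HepG2 cells transiently transfected with cis-element-driven multiplexed reporter units; endogenous AhR activity read as reporter mRNA 24 h after dosing, via RT-PCR, 6-FAM labelling, HpaI digestion and capillary electrophoresis. Bidirectional fit relative to DMSO.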
# [15] = ATG_AP_1_CIS: Attagene CIS-FACTORIAL HepG2 Assay for human Activator Protein 1 (AP-1) (AID 2282931); conditions: HepG2 Attagene cis-factorial AP-1 reporter mRNA; actives raise or lower the signal
# Method in brief: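 Readout is reporter transcript level from endogenous transcription factor activity, quantified by RT-PCR with fluorescent primer extension and capillary electrophoresis. Transiently transfected HepG2 cells, 24 h exposure. Curves fitted both directions versus DMSO.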
# [16] = ATG_AP_2_CIS: Attagene CIS-FACTORIAL HepG2 Assay for human Activator Protein 2 (AP-2) (AID 2282932); conditions: HepG2 AP-2 cis-reporter, Attagene transcription factor profiling; actives raise or lower the signal
# Method in brief: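 HepG2 cells transiently transfected with cis-element reporter units and exposed for 24 h. Reporter mRNA measured by RT-PCR, FAM labelling, HpaI digestion and capillary electrophoresis. Changes in either direction fitted relative to DMSO.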
# [17] = ATG_BRE_CIS: Attagene CIS-FACTORIAL HepG2 Assay for human Bone Morphogenetic Protein (BMP) Response Element (BRE) (AID 2282933); conditions: HepG2 BMP response element reporter, Attagene transcription factor profiling; actives raise or lower the signal
# Method in brief: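 Gain- or loss-of-signal was derived by bidirectional fitting against DMSO controls. The signal came from reporter mRNA, measured by RT-PCR and capillary electrophoresis, in HepG2 cells transiently carrying multiple reporter units and dosed for 24 h.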
# [18] = APR_HepG2_NuclearSize_72hr: Apredica 72-hour HepG2 Assay for Nuclear Size (AID 2282925); conditions: high-content imaging, actives raise or lower the signal
# Method in brief: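 HepG2 cells dosed 72 h at 0.39–200 uM (10 concentrations, duplicate) in 0.5% v/v DMSO final. Fixed, Hoechst 33342-stained nuclei imaged; nuclear diameter measured by automated image analysis. Bidirectional fit versus DMSO.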
# [19] = ATG_CMV_CIS: Attagene CIS-FACTORIAL HepG2 Assay for human CMV (Internal Marker) (AID 2282928); conditions: HepG2 CMV promoter reporter, transcription factor profiling; actives raise or lower the signal;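 note: endpoint acts as a background internal control marker rather than a target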
# Method in brief: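 HepG2 cells transiently transfected with multiple cis-regulated reporter units; 24 h compound exposure. Reporter mRNA quantified by RT-PCR, 6-FAM primer-extension labeling, HpaI digestion and capillary electrophoresis; bidirectional fitting against DMSO baseline.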
# [20] = molecular target: Retinoic acid receptor alpha (Homo sapiens) (UniProt P10276); assay: ATG_DR5_RAR_CIS: Attagene CIS-FACTORIAL HepG2 Assay for human Retinoic Acid Receptor Alpha (RARE), DR5 submotif (AID 2282934); conditions: HepG2 Attagene cis-factorial RARE DR5 reporter, mRNA; actives raise or lower the signal
# Sequence of Retinoic acid receptor alpha (Homo sapiens) (P10276 whole entry, looked up): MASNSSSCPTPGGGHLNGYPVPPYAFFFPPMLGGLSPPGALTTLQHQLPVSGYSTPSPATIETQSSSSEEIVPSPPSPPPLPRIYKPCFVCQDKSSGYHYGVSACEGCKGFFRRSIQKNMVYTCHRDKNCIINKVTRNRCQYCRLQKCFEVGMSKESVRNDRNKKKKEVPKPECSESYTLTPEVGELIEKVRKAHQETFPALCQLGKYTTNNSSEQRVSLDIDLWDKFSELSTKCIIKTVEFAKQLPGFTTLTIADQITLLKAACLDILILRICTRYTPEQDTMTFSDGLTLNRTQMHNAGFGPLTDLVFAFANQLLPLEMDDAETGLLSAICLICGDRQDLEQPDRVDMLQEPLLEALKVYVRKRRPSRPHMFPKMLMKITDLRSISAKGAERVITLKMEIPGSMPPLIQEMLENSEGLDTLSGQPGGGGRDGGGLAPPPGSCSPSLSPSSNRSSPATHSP
# Method in brief: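 HepG2 cells transiently transfected with multiplexed reporter units; DR5 cis-element drives reporter through endogenous transcription factors. After 24 h dosing, reporter mRNA quantified by RT-PCR, fluorescent labeling, HpaI digestion and capillary electrophoresis; bidirectional fitting versus DMSO.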
smiles,measurement,setting,value
COCC(C)O (stereo not drawn),outcome,[1],inactive
same,outcome,[2],inactive
same,outcome,[3],inactive
same,outcome,[4],inactive
same,outcome,[5],inactive
same,outcome,[6],inactive
same,outcome,[7],inactive
same,outcome,[8],inactive
same,outcome,[9],inactive
same,outcome,[10],inactive
same,outcome,[11],inactive
same,outcome,[12],inactive
same,outcome,[13],inactive
same,outcome,[14],inactive
same,outcome,[15],inactive
same,outcome,[16],inactive
same,outcome,[17],inactive
CCc1ccc(CCOc2ccc(CC3SC(=O)NC3=O)cc2)nc1 (stereo not drawn),AC50,[1],112 µM (active)
same,AC50,[2],103 µM (active)
same,outcome,[3],inactive
same,AC50,[4],103 µM (active)
same,outcome,[5],inactive
same,outcome,[6],inactive
same,outcome,[7],inactive
same,outcome,[8],inactive
same,outcome,[9],inactive
same,outcome,[18],inactive
same,outcome,[11],inactive
same,outcome,[12],inactive
same,outcome,[19],inactive
same,outcome,[13],inactive
same,outcome,[14],inactive
same,outcome,[15],inactive
same,outcome,[16],inactive
same,outcome,[17],inactive
O=c1c(-c2ccc(O)cc2)coc2cc(O)ccc12,outcome,[1],inactive
same,outcome,[2],inactive
same,outcome,[3],inactive
same,outcome,[4],inactive
same,outcome,[5],inactive
same,outcome,[6],inactive
same,outcome,[7],inactive
same,outcome,[8],inactive
same,outcome,[9],inactive
same,outcome,[18],inactive
same,outcome,[11],inactive
same,AC50,[12],100 µM (active) and 75.6 µM (active)
same,outcome,[12],inactive
same,outcome,[13],inactive
same,AC50,[14],69.7 µM (active)
same,outcome,[14],inactive
same,outcome,[15],inactive
same,outcome,[16],inactive
same,outcome,[17],inactive
same,outcome,[20],inactive
Oc1cccc(O)c1,outcome,[1],inactive
same,outcome,[2],inactive
same,outcome,[3],inactive
same,outcome,[4],inactive
same,outcome,[5],inactive
same,outcome,[6],inactive
same,outcome,[7],inactive
same,outcome,[8],inactive
same,outcome,[9],inactive
same,outcome,[10],inactive
same,outcome,[11],inactive
same,outcome,[12],inactive
same,outcome,[19],inactive
same,outcome,[13],inactive
same,outcome,[14],inactive
same,outcome,[15],inactive
same,outcome,[16],inactive
same,AC50,[17],29.7 µM (active)
same,outcome,[20],inactive
CC(=O)CC(C)(C)O,AC50,[1],11 µM (active)
same,AC50,[2],0.032 µM (active)
same,outcome,[3],inactive
same,AC50,[4],0.45 µM (active)
same,AC50,[5],0.0173 µM (active)
same,AC50,[6],19.8 µM (active)
same,outcome,[7],inactive
same,AC50,[8],100 µM (active)
same,AC50,[9],0.0395 µM (active)
same,outcome,[10],inactive
same,outcome,[11],inactive
same,outcome,[12],inactive
same,outcome,[13],inactive
same,outcome,[15],inactive
same,outcome,[16],inactive
same,outcome,[17],inactive
same,outcome,[20],inactive
CCCCCCCCC(=O)O,outcome,[1],inactive
same,outcome,[2],inactive
same,outcome,[3],inactive
same,outcome,[4],inactive
same,outcome,[5],inactive
same,outcome,[6],inactive
same,outcome,[7],inactive
same,outcome,[8],inactive
same,outcome,[9],inactive
same,outcome,[10],inactive
same,outcome,[11],inactive
same,outcome,[12],inactive
same,outcome,[13],inactive
same,outcome,[14],inactive
same,outcome,[15],inactive
same,outcome,[16],inactive
same,outcome,[17],inactive
same,outcome,[20],inactive
c1ccc2c(c1)ccc1ccccc12,outcome,[1],inactive
same,outcome,[2],inactive
same,outcome,[3],inactive
same,outcome,[4],inactive
same,outcome,[5],inactive
same,outcome,[6],inactive
same,outcome,[7],inactive
same,outcome,[8],inactive
same,outcome,[9],inactive
same,outcome,[18],inactive
same,outcome,[11],inactive
same,outcome,[12],inactive
same,outcome,[19],inactive
same,outcome,[13],inactive
same,outcome,[14],inactive
same,outcome,[15],inactive
same,outcome,[16],inactive
same,outcome,[17],inactive
same,outcome,[20],inactive
